Measured values from the supplement of paper PMC11732987, “Enantioselective OTUD7B fragment discovery through chemoproteomics screening and high-throughput optimisation” (Communications Chemistry, 2025).

Experiments:
Experiment in all cases: log2 ratio of Biotin-Ahx-Ub-VS probe labelling (fragment/DMSO); higher = less target engagement (more negative = stronger competition), active = hit call of the paper (q ≤ 0.05, log2 ratio ≤ -1)
Conditions in all cases: compound concentration: 200 uM; treatment time: 3 h
USP34 = USP34 (UniProt Q70CQ2)
Method in brief: (§1)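 Labelling with Biotin-Ahx-Ub-VS (0.5 µM final, 1 h) followed a 3 h triplicate treatment of HEK293T lysate (495 µg per sample, Tris/CHAPS/IGEPAL buffer with protease inhibitors) with fragment at 200 µM or vehicle. Labelled DUBs were NeutrAvidin-enriched, digested with LysC and trypsin, and run by diaPASEF LC-MS/MS. The values, average log2 fragment/vehicle ratios by unpaired t-test, come from global-median-normalised Spectronaut label-free quantities. Proteins with ≥2 unique peptides were used.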

USP36 = biological target: T1, USP36 (UniProt Q9P275)
T1 sequence (whole entry): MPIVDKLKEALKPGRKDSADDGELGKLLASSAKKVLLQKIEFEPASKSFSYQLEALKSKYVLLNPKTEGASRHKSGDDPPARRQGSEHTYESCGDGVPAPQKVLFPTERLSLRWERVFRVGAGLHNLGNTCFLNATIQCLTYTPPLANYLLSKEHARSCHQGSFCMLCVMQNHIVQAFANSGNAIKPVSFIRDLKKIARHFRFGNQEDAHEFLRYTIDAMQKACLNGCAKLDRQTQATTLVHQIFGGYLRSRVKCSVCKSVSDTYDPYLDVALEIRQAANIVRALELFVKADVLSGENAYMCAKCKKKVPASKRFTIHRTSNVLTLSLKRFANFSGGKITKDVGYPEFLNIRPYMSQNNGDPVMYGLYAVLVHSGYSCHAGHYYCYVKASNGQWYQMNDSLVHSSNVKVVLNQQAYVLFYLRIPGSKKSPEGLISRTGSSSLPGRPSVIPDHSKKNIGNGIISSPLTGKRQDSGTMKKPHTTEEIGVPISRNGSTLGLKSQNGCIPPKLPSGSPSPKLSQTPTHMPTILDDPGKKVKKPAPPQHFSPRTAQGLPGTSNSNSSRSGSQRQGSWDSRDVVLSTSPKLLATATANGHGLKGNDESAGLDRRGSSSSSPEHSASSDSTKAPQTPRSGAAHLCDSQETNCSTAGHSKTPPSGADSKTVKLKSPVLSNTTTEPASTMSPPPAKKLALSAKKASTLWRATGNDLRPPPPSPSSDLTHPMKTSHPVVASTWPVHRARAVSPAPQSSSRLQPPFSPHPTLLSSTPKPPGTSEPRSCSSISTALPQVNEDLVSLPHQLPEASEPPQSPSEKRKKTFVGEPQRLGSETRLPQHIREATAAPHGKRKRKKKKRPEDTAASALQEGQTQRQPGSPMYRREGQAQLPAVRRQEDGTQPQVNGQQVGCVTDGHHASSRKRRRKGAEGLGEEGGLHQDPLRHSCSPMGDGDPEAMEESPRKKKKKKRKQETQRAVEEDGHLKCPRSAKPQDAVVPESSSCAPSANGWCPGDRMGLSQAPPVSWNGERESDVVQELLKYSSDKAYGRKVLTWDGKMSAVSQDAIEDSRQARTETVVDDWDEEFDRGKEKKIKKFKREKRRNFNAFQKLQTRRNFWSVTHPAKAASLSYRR
Method in brief: as §1

USP38 = biological target: T2, USP38 (UniProt Q8NB14)
T2 sequence (whole entry): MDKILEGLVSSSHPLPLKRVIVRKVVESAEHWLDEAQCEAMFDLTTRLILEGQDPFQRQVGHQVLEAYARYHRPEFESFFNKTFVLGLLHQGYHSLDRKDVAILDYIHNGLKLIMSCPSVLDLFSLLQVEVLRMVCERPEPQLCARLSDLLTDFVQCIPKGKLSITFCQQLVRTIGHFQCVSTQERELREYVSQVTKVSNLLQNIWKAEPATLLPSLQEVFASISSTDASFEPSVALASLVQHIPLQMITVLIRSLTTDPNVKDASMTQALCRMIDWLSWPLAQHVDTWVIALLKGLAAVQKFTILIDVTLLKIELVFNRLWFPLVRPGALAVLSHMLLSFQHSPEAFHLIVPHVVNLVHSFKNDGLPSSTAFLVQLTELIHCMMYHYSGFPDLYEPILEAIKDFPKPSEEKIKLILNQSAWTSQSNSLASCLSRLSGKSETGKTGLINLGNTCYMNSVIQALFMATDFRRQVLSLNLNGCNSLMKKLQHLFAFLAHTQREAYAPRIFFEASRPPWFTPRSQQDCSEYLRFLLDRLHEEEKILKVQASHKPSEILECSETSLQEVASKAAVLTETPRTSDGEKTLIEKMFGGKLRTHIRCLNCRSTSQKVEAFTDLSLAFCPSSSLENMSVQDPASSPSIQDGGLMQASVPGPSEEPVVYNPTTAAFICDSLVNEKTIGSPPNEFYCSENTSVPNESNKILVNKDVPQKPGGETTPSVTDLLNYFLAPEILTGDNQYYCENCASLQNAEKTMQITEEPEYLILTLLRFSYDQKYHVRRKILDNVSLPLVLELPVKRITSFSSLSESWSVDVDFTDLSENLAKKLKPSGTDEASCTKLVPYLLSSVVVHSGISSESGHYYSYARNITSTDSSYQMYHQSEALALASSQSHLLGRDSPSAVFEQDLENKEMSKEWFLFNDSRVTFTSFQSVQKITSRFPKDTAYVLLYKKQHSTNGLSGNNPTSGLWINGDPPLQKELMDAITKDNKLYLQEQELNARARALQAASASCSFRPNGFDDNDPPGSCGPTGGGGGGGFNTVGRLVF
Method in brief: as §1

USP39 = biological target: T3, USP39 (UniProt Q53GS9)
T3 sequence (whole entry): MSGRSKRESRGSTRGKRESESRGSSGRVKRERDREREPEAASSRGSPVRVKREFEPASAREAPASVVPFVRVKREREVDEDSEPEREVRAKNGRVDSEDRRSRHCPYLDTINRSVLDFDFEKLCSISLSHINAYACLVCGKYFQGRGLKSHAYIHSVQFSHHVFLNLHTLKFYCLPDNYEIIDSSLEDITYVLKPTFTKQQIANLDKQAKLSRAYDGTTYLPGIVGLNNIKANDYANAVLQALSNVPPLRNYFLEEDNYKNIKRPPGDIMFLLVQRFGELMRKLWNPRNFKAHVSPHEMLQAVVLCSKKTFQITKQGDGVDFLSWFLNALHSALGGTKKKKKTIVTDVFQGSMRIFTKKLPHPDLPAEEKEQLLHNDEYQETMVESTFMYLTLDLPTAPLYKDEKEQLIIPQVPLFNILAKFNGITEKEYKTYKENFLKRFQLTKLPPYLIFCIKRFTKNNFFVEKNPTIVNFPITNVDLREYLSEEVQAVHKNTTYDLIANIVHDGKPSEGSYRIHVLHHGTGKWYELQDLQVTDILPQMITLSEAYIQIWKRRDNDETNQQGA
Method in brief: as §1

USP4 = biological target: T4, USP4 (UniProt Q13107)
T4 sequence (whole entry): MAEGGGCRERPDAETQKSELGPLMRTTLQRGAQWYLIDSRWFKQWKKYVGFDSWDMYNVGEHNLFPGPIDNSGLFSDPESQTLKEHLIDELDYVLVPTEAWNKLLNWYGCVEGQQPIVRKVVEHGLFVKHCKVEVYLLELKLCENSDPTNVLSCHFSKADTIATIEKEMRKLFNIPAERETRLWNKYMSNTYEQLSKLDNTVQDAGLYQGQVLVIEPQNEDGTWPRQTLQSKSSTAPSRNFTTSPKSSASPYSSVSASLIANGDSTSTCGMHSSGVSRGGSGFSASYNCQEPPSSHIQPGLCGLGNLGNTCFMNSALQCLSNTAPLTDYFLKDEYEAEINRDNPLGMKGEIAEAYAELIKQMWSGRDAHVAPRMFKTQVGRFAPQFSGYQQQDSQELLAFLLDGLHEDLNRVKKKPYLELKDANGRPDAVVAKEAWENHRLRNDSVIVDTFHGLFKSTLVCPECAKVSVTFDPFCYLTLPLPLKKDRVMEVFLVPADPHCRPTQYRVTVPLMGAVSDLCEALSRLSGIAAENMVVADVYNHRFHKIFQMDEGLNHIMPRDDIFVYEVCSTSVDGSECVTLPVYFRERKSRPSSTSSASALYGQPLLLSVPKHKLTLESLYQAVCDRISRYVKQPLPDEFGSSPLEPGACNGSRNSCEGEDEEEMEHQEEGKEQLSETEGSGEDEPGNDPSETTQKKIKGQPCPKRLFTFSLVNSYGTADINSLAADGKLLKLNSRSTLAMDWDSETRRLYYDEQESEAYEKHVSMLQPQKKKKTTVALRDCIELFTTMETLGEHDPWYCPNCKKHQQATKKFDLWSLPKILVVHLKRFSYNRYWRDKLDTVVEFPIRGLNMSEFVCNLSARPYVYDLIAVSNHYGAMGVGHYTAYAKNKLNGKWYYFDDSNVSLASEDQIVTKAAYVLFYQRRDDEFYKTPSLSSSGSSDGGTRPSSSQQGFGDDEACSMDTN
Method in brief: as §1

Measured: log2 ratio of Biotin-Ahx-Ub-VS probe labelling

Sequence of USP34 (Q70CQ2 whole entry, the tested form may be a part): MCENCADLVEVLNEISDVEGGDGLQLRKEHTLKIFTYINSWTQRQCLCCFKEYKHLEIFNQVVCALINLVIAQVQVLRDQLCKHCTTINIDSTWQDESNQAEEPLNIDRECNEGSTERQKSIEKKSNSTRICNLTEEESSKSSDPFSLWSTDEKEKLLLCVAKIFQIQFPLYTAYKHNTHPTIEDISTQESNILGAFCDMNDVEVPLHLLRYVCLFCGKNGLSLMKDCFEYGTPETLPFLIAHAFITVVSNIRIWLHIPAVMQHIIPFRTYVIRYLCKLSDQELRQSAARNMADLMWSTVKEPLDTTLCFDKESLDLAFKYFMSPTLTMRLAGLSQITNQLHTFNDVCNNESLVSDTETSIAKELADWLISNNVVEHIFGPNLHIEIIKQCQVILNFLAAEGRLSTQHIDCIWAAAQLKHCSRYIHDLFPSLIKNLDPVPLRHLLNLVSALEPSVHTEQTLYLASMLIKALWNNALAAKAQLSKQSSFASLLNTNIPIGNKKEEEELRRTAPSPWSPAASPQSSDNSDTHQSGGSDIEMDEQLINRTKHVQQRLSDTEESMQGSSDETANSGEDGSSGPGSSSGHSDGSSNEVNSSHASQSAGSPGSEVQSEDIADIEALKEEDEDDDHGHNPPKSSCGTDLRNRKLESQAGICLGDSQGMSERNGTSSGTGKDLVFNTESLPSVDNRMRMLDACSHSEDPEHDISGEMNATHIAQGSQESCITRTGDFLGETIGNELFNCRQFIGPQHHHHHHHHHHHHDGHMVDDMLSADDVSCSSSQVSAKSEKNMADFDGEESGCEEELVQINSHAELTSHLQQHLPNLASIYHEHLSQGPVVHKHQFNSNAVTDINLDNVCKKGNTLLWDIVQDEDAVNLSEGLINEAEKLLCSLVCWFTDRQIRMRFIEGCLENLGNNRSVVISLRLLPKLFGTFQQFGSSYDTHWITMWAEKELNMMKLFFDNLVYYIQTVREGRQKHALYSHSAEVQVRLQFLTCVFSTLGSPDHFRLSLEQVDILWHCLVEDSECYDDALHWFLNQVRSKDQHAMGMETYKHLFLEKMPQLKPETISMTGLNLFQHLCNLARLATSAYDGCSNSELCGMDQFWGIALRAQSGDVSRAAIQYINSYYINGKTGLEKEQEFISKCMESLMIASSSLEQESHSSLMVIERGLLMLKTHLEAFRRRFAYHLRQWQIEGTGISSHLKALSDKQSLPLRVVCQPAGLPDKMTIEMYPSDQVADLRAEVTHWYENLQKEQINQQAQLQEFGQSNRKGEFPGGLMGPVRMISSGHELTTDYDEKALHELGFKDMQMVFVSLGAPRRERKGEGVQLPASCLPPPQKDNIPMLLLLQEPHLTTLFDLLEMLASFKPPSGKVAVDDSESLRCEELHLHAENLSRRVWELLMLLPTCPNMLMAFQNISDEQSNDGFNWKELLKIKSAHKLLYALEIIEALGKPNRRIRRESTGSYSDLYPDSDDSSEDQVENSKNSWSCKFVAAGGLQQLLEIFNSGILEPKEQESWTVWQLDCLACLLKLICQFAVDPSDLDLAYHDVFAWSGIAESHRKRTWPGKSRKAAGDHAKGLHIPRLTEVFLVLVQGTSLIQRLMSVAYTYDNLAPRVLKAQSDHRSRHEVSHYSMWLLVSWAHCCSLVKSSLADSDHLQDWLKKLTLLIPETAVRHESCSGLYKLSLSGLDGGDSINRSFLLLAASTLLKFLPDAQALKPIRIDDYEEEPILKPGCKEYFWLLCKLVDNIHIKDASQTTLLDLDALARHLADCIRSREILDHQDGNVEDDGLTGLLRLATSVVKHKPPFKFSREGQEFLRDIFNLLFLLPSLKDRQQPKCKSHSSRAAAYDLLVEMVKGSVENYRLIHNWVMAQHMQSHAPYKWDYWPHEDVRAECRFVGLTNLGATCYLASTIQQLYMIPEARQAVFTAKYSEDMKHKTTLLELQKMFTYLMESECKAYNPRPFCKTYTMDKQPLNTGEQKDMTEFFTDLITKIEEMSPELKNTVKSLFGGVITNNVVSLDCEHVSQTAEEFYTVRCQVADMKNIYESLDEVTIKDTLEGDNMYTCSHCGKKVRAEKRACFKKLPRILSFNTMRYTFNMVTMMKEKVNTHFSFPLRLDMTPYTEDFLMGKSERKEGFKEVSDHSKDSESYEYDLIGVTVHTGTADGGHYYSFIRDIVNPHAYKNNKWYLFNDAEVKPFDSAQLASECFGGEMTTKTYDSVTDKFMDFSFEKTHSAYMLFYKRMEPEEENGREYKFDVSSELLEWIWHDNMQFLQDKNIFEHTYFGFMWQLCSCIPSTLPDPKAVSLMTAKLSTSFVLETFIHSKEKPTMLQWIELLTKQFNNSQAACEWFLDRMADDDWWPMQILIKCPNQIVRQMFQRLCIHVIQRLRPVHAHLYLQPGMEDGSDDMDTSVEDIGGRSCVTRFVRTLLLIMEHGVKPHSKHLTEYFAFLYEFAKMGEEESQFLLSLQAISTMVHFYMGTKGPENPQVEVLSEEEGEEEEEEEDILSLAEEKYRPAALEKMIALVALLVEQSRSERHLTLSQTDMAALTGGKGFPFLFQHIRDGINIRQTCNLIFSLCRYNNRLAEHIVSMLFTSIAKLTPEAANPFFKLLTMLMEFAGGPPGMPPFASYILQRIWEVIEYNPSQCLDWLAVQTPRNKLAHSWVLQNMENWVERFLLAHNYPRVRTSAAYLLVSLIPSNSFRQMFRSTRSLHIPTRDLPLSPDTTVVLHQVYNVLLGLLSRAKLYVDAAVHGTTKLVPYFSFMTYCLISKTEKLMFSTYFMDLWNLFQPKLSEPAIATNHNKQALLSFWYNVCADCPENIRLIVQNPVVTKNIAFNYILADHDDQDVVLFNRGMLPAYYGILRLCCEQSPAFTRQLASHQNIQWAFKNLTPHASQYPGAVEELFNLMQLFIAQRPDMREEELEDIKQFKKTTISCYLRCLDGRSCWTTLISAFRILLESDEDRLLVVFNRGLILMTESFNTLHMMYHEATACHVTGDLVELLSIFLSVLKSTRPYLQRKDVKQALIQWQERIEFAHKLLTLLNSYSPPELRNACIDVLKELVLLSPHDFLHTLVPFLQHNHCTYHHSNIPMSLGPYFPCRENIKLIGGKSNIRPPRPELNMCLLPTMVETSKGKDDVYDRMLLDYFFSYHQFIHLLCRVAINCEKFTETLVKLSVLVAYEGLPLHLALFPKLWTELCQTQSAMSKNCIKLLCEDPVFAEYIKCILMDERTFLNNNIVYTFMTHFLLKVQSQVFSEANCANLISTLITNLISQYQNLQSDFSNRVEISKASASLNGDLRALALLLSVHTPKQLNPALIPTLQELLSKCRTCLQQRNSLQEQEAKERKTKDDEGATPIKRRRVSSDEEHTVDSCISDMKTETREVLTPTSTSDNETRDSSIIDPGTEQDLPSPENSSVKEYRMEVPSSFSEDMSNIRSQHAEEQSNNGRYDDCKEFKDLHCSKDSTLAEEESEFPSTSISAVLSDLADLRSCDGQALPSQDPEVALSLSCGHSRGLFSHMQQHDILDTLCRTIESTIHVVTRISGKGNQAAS

CC(NC(=O)CCl)c1cccc(Cl)c1 (stereo not given)
inactive: USP34 -0.653 | USP36 -0.283 | USP38 -0.175 | USP39 -0.294 | USP4 -0.239
